# Experimental data published in PubChem BioAssay (Tox21).
# Values without a mark were called inactive. Records with an inconclusive call do not appear. Entries that show only a call come without a potency. Active and inactive are the calls of the source. Unless noted, calls follow the shape of the dose curve; as a rule, active = well fitted curve in the direction sought with a large enough effect in the repeat runs; inconclusive = weak or mixed curves; inactive = no such curve, though single readings can be large; an effect the other way counts as inactive or inconclusive.
# Key:
# [1] = qHTS assay to identify small molecule agonists of the hypoxia (HIF-1) signaling pathway (AID 1224846; active = well fitted activation curve with a large enough effect in the signal ratio in the repeat runs, not every such curve was filed as active; the % refers to the signal ratio)
# Procedure, shortened: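 Reporter induction in HRE-bla ME-180 cells is taken as agonism: cells sit 5 hrs after plating, receive compounds or DMSO only, incubate 17 hrs at 37C under 5% CO2, and are loaded with CCF4-AM for beta-lactamase FRET measurement.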
# [2] = qHTS assay to identify small molecule agonists of H2AX - cell viability counter screen (AID 1224847; calls by dose curve; also: top concentration of the series differs between compounds; nearly all actives have a fitted effect of over 30% in size)
# Procedure, shortened: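 Cytotoxicity counter screen in wild-type CHO-K1 cells: a 3 hr compound treatment at 37C across 15 concentrations, followed by CellTiter-Glo luminescence to gauge viable cells.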
# [3] = qHTS RealTime-Glo MT Cell Viability Assay in HepG2 cells - 24 hour (AID 1224867); also: nearly all actives have a fitted effect of over 50% in size
# Procedure, shortened: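 Luminescence read-out: viable HepG2 cells reduce a prosubstrate to a NanoLuc substrate, giving a signal proportional to live cell number. Reads taken at 0, 8, 16, 24, 32 and 40 h of compound exposure at 37 C.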
# [4] = qHTS RealTime-Glo MT Cell Viability Assay in HEK293 cells - 32 hour (AID 1224868); also: nearly all actives have a fitted effect of over 50% in size; also: potency is read from the fitted curve at half-maximal effect; as to activity change, negative = cytotoxic: top concentration of the series differs between compounds
# Procedure, shortened: (§1)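 Nonlytic real-time viability readout: viable cells convert prosubstrate to NanoLuc substrate, giving luminescence proportional to live cell number. HEK293, 600 cells/well, compound added after 5 h, continuous culture at 37 C.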
# [5] = A CellTox Green Cytotoxicity Assay to monitor cytotoxicity in HEK293 cells - 0 hour (AID 1224869); also: nearly all actives have a fitted effect of over 50% in size
# Procedure, shortened: (§2)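 Tox21 screen in HEK293: membrane-impermeant cyanine dye fluoresces on binding dead-cell DNA; compound pinned 5 h post-seeding, plates held at 37 C, signal read repeatedly through 40 h.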
# [6] = qHTS RealTime-Glo MT Cell Viability Assay in HepG2 cells - 40 hour (AID 1224870); also: nearly all actives have a fitted effect of over 50% in size
# Procedure, shortened: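 HepG2 cells mixed with RealTime-Glo MT reagents (NanoLuc plus cell-permeant prosubstrate) were seeded at 600 cells/well, incubated 5 h at 37 C/5% CO2, then pinned with compounds in DMSO; nonlytic luminescence tracked viability during 40 h treatment.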
# [7] = A CellTox Green Cytotoxicity Assay to monitor cytotoxicity in HEK293 cells - 40 hour (AID 1224871); also: nearly all actives have a fitted effect of over 45% in size
# Procedure, shortened: as §2
# [8] = qHTS RealTime-Glo MT Cell Viability Assay in HEK293 cells - 16 hour (AID 1224872); also: nearly all actives have a fitted effect of over 50% in size; also: potency is read from the fitted curve at half-maximal effect; as to activity change, negative = cytotoxicity: top concentration of the series differs between compounds
# Procedure, shortened: as §1
# [9] = qHTS assay to identify small molecule antagonists of the estrogen related receptor (ERR) signaling pathway from Tox21 library (AID 1224848); also: nearly all actives have a fitted effect of over 50% in size
# Procedure, shortened: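 First, 2,000 ERR cells per well were plated and held 6 h at 37 C/5% CO2. Next, compounds in DMSO were pinned in and left 18 h at 37 C. Finally, ONE-Glo was added and luminescence read after 30 min at room temperature.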
# [10] = qHTS assay to identify small molecule agonists of the estrogen related receptor (ERR) signaling pathway from Tox21 library (AID 1224849; calls by dose curve; also: nearly all actives have a fitted effect of over 15% in size); conditions: ERR reporter cell line, ONE-Glo luciferase, 18 h; at 92.4 µM (top of the series) unless noted
# Procedure, shortened: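 Tox21 compounds tested for ERR agonism in an NTP reporter cell line: 18 h treatment at 37 C, then ONE-Glo luminescence.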
Compound,outcome [1],Potency [2],outcome [3],Potency [4],outcome [5],outcome [6],Potency [7],Potency [8],Potency [9],activation [1],"activity change, negative = cytotoxicity [2]","activity, negative = inhibition [9]","activity change, positive = activation [10]",cytotoxicity [5],"activity change, negative = cytotoxic [6]",cytotoxicity increase [7]
c1ccc2nccnc2c1,inactive,inactive,inactive,inactive,inactive,inactive,inactive,inactive,–,–,–,–,–,–,–,–
OCCC(F)(F)C(F)(F)C(F)(F)C(F)(F)C(F)(F)C(F)(F)C(F)(F)C(F)(F)F,inactive,inactive,inactive,–,inactive,inactive,inactive,inactive,inactive,–,–,–,–,–,–,–
CCCCCCCCC1CCC(=O)O1 (stereo unspecified),inactive,inactive,inactive,–,inactive,inactive,inactive,inactive,inactive,–,–,–,–,–,–,–
CCOc1cc([N+](=O)[O-])c(OCC)cc1N1CCOCC1,inactive,inactive,inactive,15.5 µM (active),inactive,inactive,inactive,19.5 µM (active),–,–,–,–,–,–,–,–
CCCCCCCC/C=C\CCCCCCCC(=O)OCCCC,–,–,–,–,–,–,–,–,–,-1.44% [at 15.8 µM],-0.831% [at 31.6 µM],0.129% [at 19 µM],0.0665% [at 19 µM],-14.5% [at 15.8 µM],12.2% [at 15.8 µM],-33.9% [at 15.8 µM]
OCCCCC(O)CO (stereo unspecified),inactive,inactive,–,inactive,–,inactive,inactive,inactive,inactive,–,–,–,-0.533%,–,–,–
CCCCCCCCCC(C)=O,inactive,inactive,inactive,inactive,inactive,inactive,inactive,inactive,–,–,–,–,–,–,–,–
Cc1[nH]cnc1-c1ccc(Cl)cc1,inactive,inactive,inactive,inactive,inactive,inactive,inactive,inactive,–,–,–,–,–,–,–,–
O=C(O)c1cc(Cl)cc([N+](=O)[O-])c1Cl,inactive,inactive,–,inactive,–,inactive,inactive,inactive,inactive,–,–,–,-9.65%,–,–,–
CC1(CO)CN(c2ccccc2)NC1=O (stereo unspecified),inactive,inactive,inactive,inactive,inactive,inactive,inactive,inactive,–,–,–,–,–,–,–,–
O=C(Nc1ccc(Cl)c(Cl)c1)C1CC1,inactive,inactive,inactive,9.52 µM (active),inactive,inactive,inactive,9.52 µM (active),–,–,–,–,-22.3% [at 42.5 µM],–,–,–
O=C(c1ccc(O)cc1)c1ccc(O)c(O)c1O,inactive,inactive,–,–,–,inactive,inactive,inactive,inactive,–,–,–,-5.51%,–,–,–
CCCCCCCCC(=O)Cl,inactive,inactive,–,inactive,inactive,inactive,–,inactive,inactive,–,–,–,0.757%,–,–,–
CC(=O)c1sc(C)nc1C,inactive,inactive,–,inactive,inactive,inactive,inactive,inactive,inactive,–,–,–,-11%,–,–,–
CCOC(=O)[C@H](CCc1ccccc1)N[C@@H](C)C(=O)N1C(=O)N(C)C[C@H]1C(=O)O,inactive,inactive,inactive,inactive,inactive,inactive,inactive,inactive,–,–,–,–,–,–,–,–
CC(=O)/C=C/C1C(C)=CCC(C)C1(C)C (stereo unspecified),inactive,inactive,–,inactive,inactive,inactive,inactive,inactive,inactive,–,–,–,-6.15%,–,–,–
O=C(O)C(=O)Cc1ccccc1,inactive,inactive,inactive,inactive,inactive,inactive,inactive,inactive,–,–,–,–,–,–,–,–
CC(=O)Nc1ccc(S(=O)(=O)Nc2ccc([N+](=O)[O-])cc2)cc1,inactive,inactive,inactive,inactive,inactive,inactive,inactive,inactive,–,–,–,–,–,–,–,–
Cc1ccc2c(c1)OCC(=O)CO2,inactive,inactive,inactive,inactive,–,inactive,inactive,inactive,inactive,–,–,–,–,–,–,–
NCCN1CCOCC1,inactive,inactive,inactive,inactive,inactive,inactive,inactive,inactive,–,–,–,–,–,–,–,–
